From the supplement of paper PMC11732987, “Enantioselective OTUD7B fragment discovery through chemoproteomics screening and high-throughput optimisation” (Communications Chemistry, 2025)

Tests used:
Assay in all cases: log2 ratio of Biotin-Ahx-Ub-VS probe labelling (fragment/DMSO); higher = less target engagement (more negative = stronger competition), active = hit call of the paper (q ≤ 0.05, log2 ratio ≤ -1)
Conditions in all cases: compound concentration: 200 uM; treatment time: 3 h
USP34 = USP34 (UniProt Q70CQ2)
USP34, sequence (Q70CQ2 whole entry, the tested form may be a part): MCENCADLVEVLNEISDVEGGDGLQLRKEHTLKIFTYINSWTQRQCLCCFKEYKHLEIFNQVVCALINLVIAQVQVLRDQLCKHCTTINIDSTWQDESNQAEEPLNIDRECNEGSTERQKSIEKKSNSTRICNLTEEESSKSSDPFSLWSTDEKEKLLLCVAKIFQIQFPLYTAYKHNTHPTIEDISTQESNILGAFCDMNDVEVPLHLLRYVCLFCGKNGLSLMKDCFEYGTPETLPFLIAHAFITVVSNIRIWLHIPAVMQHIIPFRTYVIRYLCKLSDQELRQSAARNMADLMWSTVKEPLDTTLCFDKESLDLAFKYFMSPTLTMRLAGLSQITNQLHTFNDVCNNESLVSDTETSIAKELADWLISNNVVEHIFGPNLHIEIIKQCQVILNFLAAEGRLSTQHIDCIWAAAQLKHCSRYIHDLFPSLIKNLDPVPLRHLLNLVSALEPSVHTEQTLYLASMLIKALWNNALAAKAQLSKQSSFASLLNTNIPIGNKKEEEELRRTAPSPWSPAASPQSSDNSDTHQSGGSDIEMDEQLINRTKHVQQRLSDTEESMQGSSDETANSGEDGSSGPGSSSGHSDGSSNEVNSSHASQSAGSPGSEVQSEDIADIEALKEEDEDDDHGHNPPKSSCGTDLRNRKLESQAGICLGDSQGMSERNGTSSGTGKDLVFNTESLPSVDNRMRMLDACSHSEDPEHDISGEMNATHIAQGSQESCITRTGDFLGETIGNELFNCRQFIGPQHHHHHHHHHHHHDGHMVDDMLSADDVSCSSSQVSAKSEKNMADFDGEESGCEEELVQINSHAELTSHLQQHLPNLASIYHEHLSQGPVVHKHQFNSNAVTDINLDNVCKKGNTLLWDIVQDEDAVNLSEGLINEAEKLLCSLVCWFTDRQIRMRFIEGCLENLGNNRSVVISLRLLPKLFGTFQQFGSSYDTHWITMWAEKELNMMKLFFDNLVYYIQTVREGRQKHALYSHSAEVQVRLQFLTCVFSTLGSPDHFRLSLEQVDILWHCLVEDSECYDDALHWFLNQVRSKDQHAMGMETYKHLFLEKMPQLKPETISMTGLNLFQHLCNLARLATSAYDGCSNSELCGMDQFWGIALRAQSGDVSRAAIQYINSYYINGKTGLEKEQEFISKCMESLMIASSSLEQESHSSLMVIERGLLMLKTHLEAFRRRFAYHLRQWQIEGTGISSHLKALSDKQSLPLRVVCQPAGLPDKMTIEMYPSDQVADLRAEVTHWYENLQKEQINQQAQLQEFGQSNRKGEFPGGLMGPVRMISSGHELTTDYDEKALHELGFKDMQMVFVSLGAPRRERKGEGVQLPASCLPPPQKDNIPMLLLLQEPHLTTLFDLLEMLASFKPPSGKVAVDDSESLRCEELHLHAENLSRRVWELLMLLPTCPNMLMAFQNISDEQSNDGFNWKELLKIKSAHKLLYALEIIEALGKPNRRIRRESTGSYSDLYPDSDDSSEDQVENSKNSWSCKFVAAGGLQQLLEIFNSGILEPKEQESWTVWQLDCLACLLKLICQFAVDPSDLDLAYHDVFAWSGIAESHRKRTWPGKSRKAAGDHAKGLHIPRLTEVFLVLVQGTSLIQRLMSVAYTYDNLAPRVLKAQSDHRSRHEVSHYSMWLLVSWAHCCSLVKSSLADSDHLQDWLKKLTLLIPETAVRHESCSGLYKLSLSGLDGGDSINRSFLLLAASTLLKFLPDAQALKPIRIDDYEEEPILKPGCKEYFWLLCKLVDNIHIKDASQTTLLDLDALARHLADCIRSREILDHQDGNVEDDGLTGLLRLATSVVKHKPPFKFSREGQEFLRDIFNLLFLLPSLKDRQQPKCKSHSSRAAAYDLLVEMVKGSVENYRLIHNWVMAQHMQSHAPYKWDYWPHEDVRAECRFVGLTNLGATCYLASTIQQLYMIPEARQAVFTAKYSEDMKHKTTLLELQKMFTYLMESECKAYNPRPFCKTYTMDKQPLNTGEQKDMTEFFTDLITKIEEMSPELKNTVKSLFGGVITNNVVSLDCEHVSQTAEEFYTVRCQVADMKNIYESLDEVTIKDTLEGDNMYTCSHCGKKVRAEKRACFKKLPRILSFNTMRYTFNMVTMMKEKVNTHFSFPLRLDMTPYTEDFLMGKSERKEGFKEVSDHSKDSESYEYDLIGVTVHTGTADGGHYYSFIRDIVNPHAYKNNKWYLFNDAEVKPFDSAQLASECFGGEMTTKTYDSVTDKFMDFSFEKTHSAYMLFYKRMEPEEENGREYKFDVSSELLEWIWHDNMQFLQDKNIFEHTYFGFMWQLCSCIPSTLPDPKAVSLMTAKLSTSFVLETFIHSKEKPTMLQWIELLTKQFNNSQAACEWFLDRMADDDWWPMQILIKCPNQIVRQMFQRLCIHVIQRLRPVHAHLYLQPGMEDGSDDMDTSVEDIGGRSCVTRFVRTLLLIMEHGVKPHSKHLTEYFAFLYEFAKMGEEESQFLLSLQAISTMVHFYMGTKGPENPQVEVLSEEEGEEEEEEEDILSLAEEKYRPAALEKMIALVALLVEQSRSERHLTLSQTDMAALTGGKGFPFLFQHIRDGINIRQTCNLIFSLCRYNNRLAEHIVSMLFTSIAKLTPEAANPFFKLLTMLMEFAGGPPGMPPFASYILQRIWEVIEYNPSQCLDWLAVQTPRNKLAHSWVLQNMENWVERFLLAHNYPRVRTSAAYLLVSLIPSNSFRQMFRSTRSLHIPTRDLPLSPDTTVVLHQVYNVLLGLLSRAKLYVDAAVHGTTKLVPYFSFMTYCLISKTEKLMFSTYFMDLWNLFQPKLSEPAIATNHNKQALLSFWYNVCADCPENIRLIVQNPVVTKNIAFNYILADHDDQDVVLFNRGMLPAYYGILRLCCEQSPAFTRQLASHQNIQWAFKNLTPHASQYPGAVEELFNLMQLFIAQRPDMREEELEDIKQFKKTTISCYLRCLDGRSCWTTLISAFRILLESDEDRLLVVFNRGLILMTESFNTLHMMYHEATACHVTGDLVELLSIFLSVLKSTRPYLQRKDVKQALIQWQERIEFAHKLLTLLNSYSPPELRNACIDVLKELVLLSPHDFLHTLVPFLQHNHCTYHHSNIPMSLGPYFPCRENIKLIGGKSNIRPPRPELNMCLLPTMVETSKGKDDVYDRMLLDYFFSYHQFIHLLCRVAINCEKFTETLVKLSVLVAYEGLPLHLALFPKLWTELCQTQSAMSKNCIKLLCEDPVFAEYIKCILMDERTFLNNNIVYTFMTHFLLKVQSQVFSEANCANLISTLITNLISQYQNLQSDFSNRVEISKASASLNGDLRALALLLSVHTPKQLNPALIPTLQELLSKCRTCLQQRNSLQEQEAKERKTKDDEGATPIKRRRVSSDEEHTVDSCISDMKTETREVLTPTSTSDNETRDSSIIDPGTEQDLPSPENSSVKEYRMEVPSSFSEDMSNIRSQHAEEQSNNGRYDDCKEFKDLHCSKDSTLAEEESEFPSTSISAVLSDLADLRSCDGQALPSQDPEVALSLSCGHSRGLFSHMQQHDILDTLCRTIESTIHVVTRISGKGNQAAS
Procedure, shortened: (§1)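 Average log2 ratios of fragment over vehicle were obtained by unpaired t-test from global-median-normalised Spectronaut label-free quantities. Proteins with ≥2 unique peptides were included. HEK293T lysate (495 µg per sample) was treated in triplicate with fragment at 200 µM or vehicle for 3 h, then with Biotin-Ahx-Ub-VS at 0.5 µM final for 1 h, and labelled DUBs were NeutrAvidin-enriched and run by diaPASEF LC-MS/MS.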

USP36 = molecular target: T1, USP36 (UniProt Q9P275)
T1 sequence (whole entry): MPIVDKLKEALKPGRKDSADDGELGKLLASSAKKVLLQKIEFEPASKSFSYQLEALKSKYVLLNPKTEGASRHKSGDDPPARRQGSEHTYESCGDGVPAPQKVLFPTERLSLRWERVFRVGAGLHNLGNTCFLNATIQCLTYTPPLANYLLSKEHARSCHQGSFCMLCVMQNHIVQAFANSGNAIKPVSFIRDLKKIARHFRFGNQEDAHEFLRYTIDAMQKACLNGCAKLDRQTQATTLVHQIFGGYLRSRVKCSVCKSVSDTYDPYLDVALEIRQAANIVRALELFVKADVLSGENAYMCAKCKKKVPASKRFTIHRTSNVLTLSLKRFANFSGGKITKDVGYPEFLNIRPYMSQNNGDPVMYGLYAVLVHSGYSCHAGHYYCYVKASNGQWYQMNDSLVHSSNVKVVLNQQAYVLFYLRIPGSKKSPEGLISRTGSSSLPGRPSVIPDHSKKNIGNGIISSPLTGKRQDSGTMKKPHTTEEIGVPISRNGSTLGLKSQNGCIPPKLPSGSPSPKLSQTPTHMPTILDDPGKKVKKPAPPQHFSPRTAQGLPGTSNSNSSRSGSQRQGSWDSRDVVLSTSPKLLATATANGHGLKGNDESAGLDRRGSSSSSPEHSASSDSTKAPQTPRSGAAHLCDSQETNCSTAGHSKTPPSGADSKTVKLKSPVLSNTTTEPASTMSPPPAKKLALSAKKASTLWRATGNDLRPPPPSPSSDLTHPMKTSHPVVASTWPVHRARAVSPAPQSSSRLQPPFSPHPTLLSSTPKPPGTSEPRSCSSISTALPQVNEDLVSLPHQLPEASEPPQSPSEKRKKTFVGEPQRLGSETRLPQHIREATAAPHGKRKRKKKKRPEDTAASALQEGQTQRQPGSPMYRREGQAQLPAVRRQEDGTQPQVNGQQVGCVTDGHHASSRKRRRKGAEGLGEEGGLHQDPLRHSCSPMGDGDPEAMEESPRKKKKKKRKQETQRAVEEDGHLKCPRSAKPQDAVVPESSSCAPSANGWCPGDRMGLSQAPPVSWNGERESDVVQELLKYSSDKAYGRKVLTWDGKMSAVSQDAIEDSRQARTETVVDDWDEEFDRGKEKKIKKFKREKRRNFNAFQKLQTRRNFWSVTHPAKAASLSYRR
Procedure, shortened: as §1

USP38 = molecular target: T2, USP38 (UniProt Q8NB14)
T2 sequence (whole entry): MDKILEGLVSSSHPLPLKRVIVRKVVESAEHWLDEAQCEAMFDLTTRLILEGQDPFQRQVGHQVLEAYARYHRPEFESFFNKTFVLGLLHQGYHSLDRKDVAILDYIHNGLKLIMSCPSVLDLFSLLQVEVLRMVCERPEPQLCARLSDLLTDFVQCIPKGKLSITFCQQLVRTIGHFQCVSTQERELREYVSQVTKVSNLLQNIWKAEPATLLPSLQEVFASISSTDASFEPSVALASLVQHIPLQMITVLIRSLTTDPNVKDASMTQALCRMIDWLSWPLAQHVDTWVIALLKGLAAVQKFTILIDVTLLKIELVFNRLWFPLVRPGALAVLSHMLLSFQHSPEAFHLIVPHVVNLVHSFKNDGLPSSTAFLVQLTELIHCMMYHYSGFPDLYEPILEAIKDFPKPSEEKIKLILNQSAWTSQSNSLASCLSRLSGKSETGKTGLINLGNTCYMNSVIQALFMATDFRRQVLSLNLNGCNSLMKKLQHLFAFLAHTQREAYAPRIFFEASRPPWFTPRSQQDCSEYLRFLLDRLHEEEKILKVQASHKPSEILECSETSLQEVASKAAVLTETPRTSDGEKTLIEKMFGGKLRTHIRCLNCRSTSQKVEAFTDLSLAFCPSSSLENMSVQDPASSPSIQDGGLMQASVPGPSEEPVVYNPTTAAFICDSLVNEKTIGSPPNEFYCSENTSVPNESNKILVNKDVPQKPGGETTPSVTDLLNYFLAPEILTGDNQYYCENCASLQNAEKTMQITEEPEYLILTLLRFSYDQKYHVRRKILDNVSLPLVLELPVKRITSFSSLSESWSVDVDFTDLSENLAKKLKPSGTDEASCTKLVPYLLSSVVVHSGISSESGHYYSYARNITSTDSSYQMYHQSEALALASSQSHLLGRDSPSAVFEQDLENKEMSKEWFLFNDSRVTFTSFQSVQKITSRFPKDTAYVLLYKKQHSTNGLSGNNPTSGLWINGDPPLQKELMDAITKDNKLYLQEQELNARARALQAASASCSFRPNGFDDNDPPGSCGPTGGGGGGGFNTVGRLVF
Procedure, shortened: as §1

USP39 = molecular target: T3, USP39 (UniProt Q53GS9)
T3 sequence (whole entry): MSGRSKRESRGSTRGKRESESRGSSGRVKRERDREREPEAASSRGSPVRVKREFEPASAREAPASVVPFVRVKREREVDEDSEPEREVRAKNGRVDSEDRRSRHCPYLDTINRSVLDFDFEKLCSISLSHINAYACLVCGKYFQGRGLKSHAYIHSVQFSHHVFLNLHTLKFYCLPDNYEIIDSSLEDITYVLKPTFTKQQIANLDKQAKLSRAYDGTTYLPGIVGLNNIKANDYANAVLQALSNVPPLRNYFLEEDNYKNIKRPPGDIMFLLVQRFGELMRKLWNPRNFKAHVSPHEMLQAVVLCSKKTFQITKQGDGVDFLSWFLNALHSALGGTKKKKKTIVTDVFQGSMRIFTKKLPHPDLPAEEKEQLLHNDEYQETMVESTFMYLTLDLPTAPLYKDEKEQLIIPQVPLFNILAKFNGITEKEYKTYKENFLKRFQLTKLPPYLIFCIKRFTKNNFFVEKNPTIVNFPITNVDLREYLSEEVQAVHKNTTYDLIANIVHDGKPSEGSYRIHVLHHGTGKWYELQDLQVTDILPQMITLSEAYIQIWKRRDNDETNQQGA
Procedure, shortened: as §1

USP4 = molecular target: T4, USP4 (UniProt Q13107)
T4 sequence (whole entry): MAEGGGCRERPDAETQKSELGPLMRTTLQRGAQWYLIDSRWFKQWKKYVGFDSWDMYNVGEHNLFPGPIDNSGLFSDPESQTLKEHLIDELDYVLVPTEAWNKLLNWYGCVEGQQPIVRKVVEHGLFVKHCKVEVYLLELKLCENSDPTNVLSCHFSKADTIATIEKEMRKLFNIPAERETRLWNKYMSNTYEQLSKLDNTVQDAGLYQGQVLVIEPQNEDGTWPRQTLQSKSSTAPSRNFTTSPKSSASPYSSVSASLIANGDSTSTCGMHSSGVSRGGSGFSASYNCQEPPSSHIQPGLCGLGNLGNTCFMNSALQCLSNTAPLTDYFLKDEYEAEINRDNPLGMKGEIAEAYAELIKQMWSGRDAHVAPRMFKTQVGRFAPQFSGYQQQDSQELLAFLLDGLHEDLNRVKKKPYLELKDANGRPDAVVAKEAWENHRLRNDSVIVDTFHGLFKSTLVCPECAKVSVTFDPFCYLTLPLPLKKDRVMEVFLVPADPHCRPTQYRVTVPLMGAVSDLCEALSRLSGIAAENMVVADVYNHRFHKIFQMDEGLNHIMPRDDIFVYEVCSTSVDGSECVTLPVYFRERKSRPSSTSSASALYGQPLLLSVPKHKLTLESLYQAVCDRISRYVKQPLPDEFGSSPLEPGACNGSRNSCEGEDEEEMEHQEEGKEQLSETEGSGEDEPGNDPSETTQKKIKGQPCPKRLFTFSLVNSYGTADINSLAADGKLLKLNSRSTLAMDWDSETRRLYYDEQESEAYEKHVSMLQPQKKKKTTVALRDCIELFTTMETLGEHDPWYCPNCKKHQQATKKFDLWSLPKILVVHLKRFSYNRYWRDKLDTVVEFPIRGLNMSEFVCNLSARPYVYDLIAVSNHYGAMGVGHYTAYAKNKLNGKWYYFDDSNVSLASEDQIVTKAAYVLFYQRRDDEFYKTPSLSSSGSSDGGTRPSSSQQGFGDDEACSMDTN
Procedure, shortened: as §1

Measured: log2 ratio of Biotin-Ahx-Ub-VS probe labelling

CC(c1ccccc1)N(C)C(=O)CCl (stereo not given)
inactive: USP34 -0.323 | USP36 -0.306 | USP38 -0.0902 | USP39 -0.413 | USP4 -0.289
